# Screening data: PubChem BioAssay, National Center for Advancing Translational Sciences (NCATS)
# Bst PK mod: Pyruvate Kinase. AID 361, 2006. Potency, µM. 51,000 compounds, 1.2% hits. purified pyruvate kinase, luminescence ATP production; ribose 5-phosphate activator present at AC10; in the data active = potency below about 11 µM; inconclusive = mostly about 12 µM to 25 µM;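 the screen sought inhibitors and activators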;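 also: scaled between full activation by ribose 5 phosphate and full inhibition by luteolin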
# TSHR ag: qHTS Assay for Agonists of the Thyroid Stimulating Hormone Receptor; Thyrotropin receptor (Homo sapiens), P16473; HEK293-CNG-TSHR cells (CNG channel as cAMP sensor), membrane potential dye, cAMP; Potency, µM (top dose mostly 57.1 µM), inactives show at the highest dose activation, usual class: activators; 73,000 compounds, 0.48% hits; active = well fitted activation curve with a large enough effect in the main read-out, with a control signal flat, not every such curve was filed as active; inconclusive = small, poorly fitted or top-dose-only effect, or a change in a side signal; inactive = no such curve, though single readings can be large or run the other way; % of control where 0% means no effect;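 also: the control signal comes from parental cells without the receptor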
#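 cAMP rise detected as CNG-channel membrane depolarization by fluorescent dye (emission 590 nm), 30 min after compound, following 60 min dye loading containing 100 uM RO 20-1724 at room temperature. Cells: TSHR/CNG HEK 293, with parental CNG HEK 293 as control.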
# GBA mod: Glucocerebrosidase | Potency, µM | AID 360, 2006 | purified enzyme, resorufin glucoside fluorescence (screen aimed at inhibitors), 20 min | 48,000 compounds, 1.1% hits; in the data active = potency below about 15 µM; inconclusive = mostly about 16 µM to 33 µM;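 also: the screen sought inhibitors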
# Target sequence (P04062 whole entry, looked up): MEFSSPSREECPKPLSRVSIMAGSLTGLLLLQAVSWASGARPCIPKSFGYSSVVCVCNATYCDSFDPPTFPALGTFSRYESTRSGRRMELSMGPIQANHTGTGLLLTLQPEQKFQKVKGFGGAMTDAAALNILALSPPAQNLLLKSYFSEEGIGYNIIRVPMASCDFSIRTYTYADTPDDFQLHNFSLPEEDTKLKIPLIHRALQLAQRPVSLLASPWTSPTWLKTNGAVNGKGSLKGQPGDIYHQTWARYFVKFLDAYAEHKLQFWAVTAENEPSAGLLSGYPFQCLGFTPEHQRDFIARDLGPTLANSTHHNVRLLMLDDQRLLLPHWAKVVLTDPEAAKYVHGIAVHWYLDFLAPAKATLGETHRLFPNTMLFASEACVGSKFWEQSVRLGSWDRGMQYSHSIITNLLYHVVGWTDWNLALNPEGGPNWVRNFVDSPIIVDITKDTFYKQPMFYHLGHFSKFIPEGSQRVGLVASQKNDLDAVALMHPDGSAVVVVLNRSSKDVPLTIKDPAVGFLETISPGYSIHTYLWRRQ
#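 Wild-type enzyme at 0.2 nM final in 50mM citric acid/KH2PO4, 10mM sodium taurocholate, 0.01% tween-20, pH 5.9, with resorufin beta-D-glucopyranoside at 30 uM final. Compounds titrated, 20 min at RT, red fluorescence read; AC50 from titration.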
# USP2a inh: qHTS Assay for Inhibitors of Ubiquitin-specific Protease USP2a; AID 927, 2007; USP2a enzymatic assay, qHTS inhibition; Ubiquitin carboxyl-terminal hydrolase 2 (Homo sapiens), O75604; 60,000 compounds, 0.1% hits; Potency, µM (series often up to 38.3 µM), for the others: at the highest dose activity change, negative = inhibition, most hits filed as inhibitors; also: nearly all actives have a fitted effect of over 60% in size
#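 USP2 core (20 nM final) was preincubated with compound for 30 min at RT in 20 mM Tris-HCl pH 8.0, 2 mM CaCl2, 2 mM beta-mercaptoethanol; Ub-PLA2 (20 nM) plus NBD C6-HPC (20 uM) then added, fluorescence read after 2.5 h.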
# HEK293 cAMP cs: qHTS Assay for Agonists of the Thyroid Stimulating Hormone Receptor: Activators of Intracellular cAMP Concentrations in Parental HEK 293 | 73,000 compounds, 2.5% hits | Potency, µM (series often up to 57.1 µM), for the others: at the top dose activation, usual class: activators | parental HEK293 CNG cAMP sensor, membrane potential fluorescence; also: % of control where 0% means no effect; nearly all actives have a fitted effect of over 55% in size
#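 Parental HEK 293 cells stably expressing a modified CNG channel (no TSHR) report cAMP rise as membrane depolarization. Membrane potential dye with 100 uM RO 20-1724 was loaded for 60 min at room temperature, then compound added for 30 min; fluorescence read at 590 nm.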
# Ub-GFP proteasome: Ubiquitin-GFP Assay; Ubiquitin-GFP reporter cells, proteasome inhibition, GFP fluorescence; response scale: untreated = 0%, 10 µM MG-132 = 100%; Potency, µM (titrated, usually from 45.9 µM), inactives show top-dose activation (GFP accumulation), usual class: activators; 67,000 tested, under 10 active; active = well fitted activation curve with a large enough effect, not every such curve was filed as active; inconclusive = small, poorly fitted or top-dose-only effect, or another doubt; inactive = no such curve, though single readings can be large or run the other way
#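 Reporter cells (U2OS, ubiquitin-G76V-GFP fusion) are plated overnight, then treated 4 hr at 37 °C with compound titrations from 46 uM down to 2.9 nM. Activity is scaled against untreated cells and 10 uM MG-132.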
# * hit, by the source's call; i = inactive; u = inconclusive; x = not tested or not shown; [ ] = another dose, or the depositor's remark. Compounds with a hit are over-represented: about 4.1% of the library has one in this group of screens. Unless noted, calls follow the shape of the dose curve; as a rule, active = well fitted curve in the direction sought with a large enough effect; inconclusive = small, poorly fitted or top-dose-only effect, or another doubt; inactive = no such curve, though single readings can be large; an effect the other way counts as inactive or inconclusive. Potency is read from the fitted curve at half-maximal effect.
SMILES,Bst PK mod,TSHR ag,GBA mod,USP2a inh,HEK293 cAMP cs,Ub-GFP proteasome
COc1ccc(Cc2nc(-c3ccc(Br)o3)no2)cc1OC,x,x,x,x,27%,-6%
CC#CCN(CC#CC)S(=O)(=O)c1ccc(-n2cnnn2)c(OC)c1,>57,u,>77,-1%,13µM*,-3%
O=C(Nc1ccc(Oc2ccccc2)cc1)C1CCCO1 (centres undefined),x,3%,x,10%,-11%,16%
CCCCCCCCCCCCCCCCOC[C@@H](COCC(F)(F)F)OP(=O)(O)OCO,x,20µM*,x,x,21%,-8%
CCCCc1ccc(Nc2ncnc3nc[nH]c23)cc1,x,6%,x,x,-23%,2%
CCOc1c(OC)cccc1C1CC(=O)Nc2cc3c(cc21)OCCO3 (centres undefined),x,25µM*,x,x,29%,5%
COc1ccccc1N1CCN(S(=O)(=O)c2cccc3nsnc23)CC1,7.4*,1%,>77,7%,15%,3%
O=C(NC1CCN(Cc2ccccc2)CC1)c1ccc(-n2c(=O)c(=O)[nH]c3ccccc32)cc1,x,u,x,x,-19%,x
N=C(N)c1ccc(-c2ccc(-c3ccc(C(=N)N)cc3)o2)cc1,x,3%[11.4 µM],x,x,-1%[11.4 µM],15%[9.17 µM]
O=[N+]([O-])c1ccc(Cl)c(CNc2ncnc3c2ncn3[C@@H]2CCCCO2)c1,x,0%[11.4 µM],x,x,0%[11.4 µM],1%[9.17 µM]
Cc1ccc(S(=O)(=O)N2CCN(C)CC2)cc1-c1nnc2c3ccccc3c(C)nn12,>57,4µM*,>77,14%,2%,-4%
O=C(O)CCCCCNc1nc(=S)[nH]c2ccccc12,>57,-4%,7.7*,-2%,17%,-10%
Cn1c(=O)c(CCc2ccccc2)nc2cnc(OCc3ccccc3)nc21,x,u,x,-4%,1µM*,14%
Clc1ccc(-c2nnc3sc(Cc4cccs4)nn23)cc1,i,x,x,x,x,x
Cc1ccc(C2=C(Cl)C(=O)C(c3ccc(C)cc3)=C(Cl)C2=O)cc1,x,2%[11.4 µM],x,x,3%[11.4 µM],-8%[9.17 µM]
O=C(c1ccc2c(c1)OCO2)N1CCCC(c2ccccc2)C1 (centres undefined),>57,u,>77,4%,10µM*,1%
Nc1ncnc2c1ncn2[C@@H]1O[C@@H](CO)[C@H](O)[C@@H]1O,x,u,x,-3%,25µM*,-5%
O=C(O)CCC(=O)Nc1nc(-c2ccccc2)cs1,>57,-3%,>77,-8%,12%,-3%
c1ccc(OCc2nn3c(-c4ccncc4)nnc3s2)cc1,>57,24%,>77,6%,7%,-2%
CNCCCC1c2ccccc2C=Cc2ccccc21,>26,-5%[25.6 µM],x,-3%[17.1 µM],-1%[25.6 µM],8%[20.5 µM]
N#Cc1nc(-c2ccc(OCc3ccc(Cl)cc3)cc2)oc1N1CCOCC1,>57,8%,>77,2%,24%,-5%
Cn1cccc1C(=O)N1CCC[C@@]2(CCN(C(=O)Nc3cccc(F)c3)C2)C1,x,7%,x,10%,17%,0%
c1ccc2nc3c(nc2c1)c1ccccc1n3CCN1CCOCC1,i,16µM*,x,16%,21%,-2%
c1ccc(-c2nc(N3CCOCC3)c3ccccc3n2)nc1,x,0%,>77,11%,5%,0%
Cc1cc(C)c(C)c(S(=O)(=O)NCc2ccco2)c1C,11*,u,>77,6%,u,1%
SMILES,Bst PK mod,TSHR ag,GBA mod,USP2a inh,HEK293 cAMP cs,Ub-GFP proteasome
Cc1cc(C)c(C(=O)CSc2nnc(-c3ccccc3Br)o2)cc1C,>57,u,>77,0%,16µM*,3%
COc1ncc2nc(-c3cn(C)c4ccccc34)c(=O)n(CCc3ccccc3)c2n1,x,6%,x,175%,12%,10%
CC1(C)OC(C(O)(c2cccc3c2oc2ccccc23)c2cccc3c2oc2ccccc23)C(C(O)(c2cccc3c2oc2ccccc23)c2cccc3c2oc2ccccc23)O1 (centres undefined),x,-4%[11.4 µM],x,x,-2%[11.4 µM],x
Nc1nonc1-c1nc2ccccc2n1CC(=O)N1CCCCC1,>57,u,i,3%,u,-1%
Fc1ccc(OCc2nc(-c3ccc(Br)o3)no2)c(F)c1,x,u,x,x,2.5µM*,16%
C/C(NC(=O)c1ccccc1)=C1/C(=O)CC2C1C2(C)C (centres undefined),x,u,x,0%[7.66 µM],4µM*,9%[9.17 µM]
COC(=O)c1ccc(OC)c(CSc2nnc(COc3ccc(OC)cc3)o2)c1,>57,u,>77,-3%,13µM*,-1%
C=CCOc1nc(-c2ccncc2)nc2ccccc12,8.3*,x,x,x,x,x
CC1=NN(c2ccccc2)C(=O)[C@@H]1N=Nc1ccc(S(N)(=O)=O)cc1,x,-22%[11.4 µM],x,x,-22%[11.4 µM],-5%[9.17 µM]
COc1ccc(CNc2ncncc2-c2ccc(C(=O)N(C)C)cc2)c(OC)c1,x,15%,x,-1%,13%,3%
O=C(Nc1c2c(nn1-c1ccc(F)cc1)CS(=O)(=O)C2)C12CC3CC(CC(C3)C1)C2,>57,u,>77,8%,16µM*,-5%
Cc1ccc(OCc2nc(C#N)c(N3CCN(Cc4ccccc4)CC3)o2)cc1,>57,u,>77,-2%,2µM*,17%
COC(=O)c1cc(-c2ccc(Br)cc2)on1,x,6%,x,x,19%,3%
Cc1ccc(O)c(N=CC2=C(O)c3ccccc3C2=O)c1,x,-20%,x,x,-5%,7%
COc1ccc(CNc2nc(-c3ccccc3OC)nc3ccccc23)c(OC)c1,x,u,x,28%,-40%,-7%
